For 27 molecules, composite z-score results are on record in PubChem BioAssay.

For this assay, the target named is Neurogenic locus notch homolog protein 2 (Homo sapiens) (UniProt Q04721). Description: small molecules binding Notch2 protein – biochemical, small-molecule microarray, 635 nm fluorescence, stem cell growth factors, primary screen (AID 1073). The following applies: higher = more signal.
Sequence of Neurogenic locus notch homolog protein 2 (Homo sapiens) (Q04721 whole entry, looked up): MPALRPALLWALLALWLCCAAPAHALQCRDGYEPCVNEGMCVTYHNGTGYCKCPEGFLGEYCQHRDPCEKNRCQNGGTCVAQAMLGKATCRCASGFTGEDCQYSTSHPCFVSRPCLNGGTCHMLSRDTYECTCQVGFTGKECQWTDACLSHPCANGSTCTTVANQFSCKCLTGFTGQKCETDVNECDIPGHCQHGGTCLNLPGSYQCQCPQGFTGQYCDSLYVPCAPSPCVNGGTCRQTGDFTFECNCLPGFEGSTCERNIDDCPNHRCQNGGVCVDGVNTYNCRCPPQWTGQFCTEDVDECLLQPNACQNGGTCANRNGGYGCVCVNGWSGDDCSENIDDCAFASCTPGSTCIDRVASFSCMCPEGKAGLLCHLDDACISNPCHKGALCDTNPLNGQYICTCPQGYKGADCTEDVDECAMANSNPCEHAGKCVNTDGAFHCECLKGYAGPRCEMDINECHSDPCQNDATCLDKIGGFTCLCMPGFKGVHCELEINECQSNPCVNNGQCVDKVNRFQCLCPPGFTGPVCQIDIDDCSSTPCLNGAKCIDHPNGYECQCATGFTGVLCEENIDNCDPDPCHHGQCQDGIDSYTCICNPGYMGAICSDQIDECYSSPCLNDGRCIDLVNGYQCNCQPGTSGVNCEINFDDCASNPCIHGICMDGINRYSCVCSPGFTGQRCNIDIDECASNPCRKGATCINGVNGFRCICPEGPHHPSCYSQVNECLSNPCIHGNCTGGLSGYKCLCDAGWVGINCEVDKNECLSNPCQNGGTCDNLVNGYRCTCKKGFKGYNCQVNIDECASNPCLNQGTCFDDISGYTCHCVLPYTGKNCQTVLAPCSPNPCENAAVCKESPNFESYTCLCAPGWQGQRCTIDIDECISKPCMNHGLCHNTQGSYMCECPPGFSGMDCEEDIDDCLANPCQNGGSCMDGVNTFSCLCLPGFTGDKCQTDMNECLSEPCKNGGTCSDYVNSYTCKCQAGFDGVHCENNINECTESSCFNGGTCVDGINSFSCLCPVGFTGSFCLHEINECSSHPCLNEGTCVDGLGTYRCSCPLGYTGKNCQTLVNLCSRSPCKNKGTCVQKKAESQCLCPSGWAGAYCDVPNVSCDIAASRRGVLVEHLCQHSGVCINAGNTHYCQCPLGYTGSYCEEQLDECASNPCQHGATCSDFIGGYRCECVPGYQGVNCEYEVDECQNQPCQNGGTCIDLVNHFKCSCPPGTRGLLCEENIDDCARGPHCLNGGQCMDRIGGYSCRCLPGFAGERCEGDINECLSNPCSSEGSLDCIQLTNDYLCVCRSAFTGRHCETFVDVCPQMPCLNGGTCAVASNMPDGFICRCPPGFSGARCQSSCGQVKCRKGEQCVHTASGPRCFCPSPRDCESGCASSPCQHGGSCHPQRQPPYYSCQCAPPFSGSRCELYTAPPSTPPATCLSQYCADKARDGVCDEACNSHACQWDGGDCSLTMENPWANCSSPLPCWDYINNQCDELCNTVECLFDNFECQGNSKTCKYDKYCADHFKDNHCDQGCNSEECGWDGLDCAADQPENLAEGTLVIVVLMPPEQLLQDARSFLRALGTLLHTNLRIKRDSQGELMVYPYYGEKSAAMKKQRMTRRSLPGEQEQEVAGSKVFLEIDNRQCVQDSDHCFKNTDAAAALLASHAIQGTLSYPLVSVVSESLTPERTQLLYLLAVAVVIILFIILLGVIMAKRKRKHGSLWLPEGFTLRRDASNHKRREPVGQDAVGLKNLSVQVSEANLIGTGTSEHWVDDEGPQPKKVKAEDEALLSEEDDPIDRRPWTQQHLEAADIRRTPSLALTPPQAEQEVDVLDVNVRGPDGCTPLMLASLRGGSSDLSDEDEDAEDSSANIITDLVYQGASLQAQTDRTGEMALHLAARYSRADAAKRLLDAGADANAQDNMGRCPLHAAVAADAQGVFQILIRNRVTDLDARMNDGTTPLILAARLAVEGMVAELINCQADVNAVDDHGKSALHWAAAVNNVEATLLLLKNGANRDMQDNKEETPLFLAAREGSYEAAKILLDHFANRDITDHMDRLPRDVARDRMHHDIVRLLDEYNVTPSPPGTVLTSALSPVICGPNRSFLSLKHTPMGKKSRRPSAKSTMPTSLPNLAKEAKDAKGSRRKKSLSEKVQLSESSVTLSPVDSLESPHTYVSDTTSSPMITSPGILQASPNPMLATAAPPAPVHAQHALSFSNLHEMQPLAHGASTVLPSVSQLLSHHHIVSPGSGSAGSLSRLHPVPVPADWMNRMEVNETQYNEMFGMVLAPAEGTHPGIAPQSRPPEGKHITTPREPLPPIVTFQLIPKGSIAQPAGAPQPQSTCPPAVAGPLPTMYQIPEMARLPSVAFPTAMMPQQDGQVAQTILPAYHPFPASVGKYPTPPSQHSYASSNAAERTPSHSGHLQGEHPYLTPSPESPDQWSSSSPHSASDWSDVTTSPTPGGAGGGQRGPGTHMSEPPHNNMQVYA
In turn, `CCCNC(=O)[C@@]1(Sc2ccc(C)cc2)CC(=O)N(Cc2ccccc2Cl)[C@@H]1c1ccc(CO)cc1` showed a composite z-score of 0.653.
With `C[C@H]1COC(=O)[C@H](Cc2ccccc2)NC(=O)[C@@H](C)COC(=O)[C@H](Cc2ccccc2)NC1=O` the figure was 0.694; with `CC(C)N1CC=CC23O[C@@H]4/C=C\CCCOC(=O)C4[C@H]2C(=O)N(CCO)[C@@H]3C1=O` (some centres not stated), -0.933; with `COC(=O)[C@@]1(Cc2ccc(OC)cc2)[C@H]2c3cc(C(=O)N(C)C)n(CCc4ccc(OC)c(Br)c4)c3C[C@H]2CN1C(=O)c1ccccc1`, 1.66.
As to `COCCOC(=O)N1C(=O)[C@@]2(c3cc(C#CCCO)ccc31)[C@H](c1ccc(O)cc1)N1[C@H](c3ccccc3)[C@H](c3ccccc3)OC(=O)[C@H]1[C@@H]2C(=O)Nc1nc2ccccc2s1`, the composite z-score turned out to be 1.25.
The figure for `C=CC[C@]1(C(=O)N2CCCCC2)N=C(c2ccc(OCCCO)cc2)O[C@H]1c1ccccc1N=[N+]=[N-]` is 1.5.
The figure for `CCCC=C(CCC)[C@@H](NS(=O)(=O)c1cccc(C(F)(F)F)c1)c1ccc(C(=O)OC)cc1` is 0.318.
The figure for `COc1ccc([Si](C)(C)[C@@H]2[C@@H](CC(=O)N(CCO)Cc3ccccc3)O[C@]3(C(=O)N(Cc4cccc(N5CCC5=O)c4)c4ccccc43)[C@H]2C)cc1` is 0.205; for `COc1cc([C@@H]2N[C@H](C(=O)O)Cc3c2[nH]c2ccccc32)cc(OC)c1OC` it is 0.507.
As to `COCC(=C=CC[C@H](O)c1ccc(OCCO)cc1)C[C@H](O)c1ccccn1`, the composite z-score is -0.499.
With `COCCOC(=O)N1C(=O)[C@@]2(c3cc(C#CC4(O)CCCCCC4)ccc31)[C@H](C(=O)N1CCCCCCC1)[C@H]1C(=O)O[C@H](c3ccccc3)[C@H](c3ccccc3)N1[C@@H]2c1ccc(O)cc1` the figure was 0.899; with `C=CCC(OC(C)=O)[C@@H]1[C@@H](N(Cc2cc3ccccc3o2)C(=O)c2ccc(C)cc2)c2cc(OCCCO)ccc2N1C(=O)c1ccc2ccccc2n1` (some centres not stated), 0.191.
In turn, `C=C(COC)C(=O)CC[C@H](OC(=O)c1ccccc1-c1ccccc1C(=O)O)c1cccc(OCCO)c1` had a composite z-score of 0.0421.
`CC(C)[Si](OCC[C@H]1O[C@]2(C(=O)N(Cc3ccccc3)c3ccccc32)[C@@H](C)[C@@H]1[Si](C)(C)O)(C(C)C)C(C)C`: the composite z-score was -0.0407.
With `CO[C@H]1COC(=O)CC=C[C@H](C)[C@@H](OC)COC(=O)CC=C[C@@H]1C` the figure was -0.209; with `COCCOC(=O)N1C(=O)[C@@]2(c3cc(C#CC4=CCCCC4)ccc31)[C@H](C(=O)NC[C@H](O)c1ccccc1)[C@H]1C(=O)O[C@H](c3ccccc3)[C@H](c3ccccc3)N1[C@@H]2c1ccccc1OCCO`, 1.15.
In the case of `COc1cc2c(cc1OC)CN(C(=O)[C@H]1[C@@H]3C(=O)O[C@@H](c4ccccc4)[C@@H](c4ccccc4)N3[C@@H](c3ccc(O)cc3)[C@]13C(=O)Nc1ccc(C#CC4(O)CCCCCC4)cc13)CC2`, the composite z-score came out at 0.685.
With `CN(C)C(=O)[C@@]1(Cc2ccccc2N=[N+]=[N-])N=C(c2ccc(OCCCO)cc2)O[C@H]1c1ccccc1CN=[N+]=[N-]` the figure was 1.56.
The figure for `CO[C@H]1COC(=O)[C@@H](C)COC(=O)[C@H](Cc2ccccc2)NC(=O)CC=C[C@H]1C` is -0.26; for `CC(=O)NCCCC[C@@H]1NC(=O)[C@H]2C[C@@H](C(=O)NCCCCCCN(C)C)[C@@H](c3cccc(OCCO)c3)N2C1=O` it is 1.54.
With `C=CCC(OC(C)=O)[C@@H]1[C@@H](N(Cc2ccc(-c3ccccc3)cc2)C(=O)c2ccc(-c3ccccc3)cc2)c2cc(OCCCO)ccc2N1C(=O)Cc1ccc(OC)cc1` (some centres not stated) the figure was -0.142; with `COCCCNC(=O)[C@@H]1c2ccccc2C(=O)N(CC23CC4CC(CC(C4)C2)C3)[C@H]1c1ccc(CO)cc1`, 1.46; with `C=CCN1C(=O)[C@]2(O[C@H](CCn3cc(CCO)nn3)[C@@H]([Si](C)(C)c3ccc(OC)cc3)[C@@H]2C)c2cc(NC(=O)c3ccc(OC)cc3)ccc21`, 0.48.
Molecule `C=C(CCCC)/C(=C/C[C@@H](OC(=O)c1ccncc1)c1ccc(CO)o1)c1cnc2ccccc2c1` showed a composite z-score of 1.59.
The molecule `COC(=O)Cn1c(C(=O)N2CCCC2)cc2c1C[C@H]1CN(C(=O)c3ccccc3)[C@@](Cc3ccc(OC)cc3)(C(=O)OC)[C@@H]21` registered a composite z-score of 1.68.
With `C=C(CCCC)C(=O)CC[C@@H](OC(C)=O)c1ccccc1OCCO` the figure was -0.975.
The figure for `CCOC(=O)C[C@H]1[C@H](OC(=O)c2cc3ccccc3oc2=O)[C@@H](NC(=O)C2CCCCC2)c2cc(OCCCO)ccc2N1C(=O)c1ccc2ccccc2n1` is 0.432.
